# Paper PMC7862700, “An all-to-all approach to the identification of sequence-specific readers for epigenetic DNA modifications on cytosine”
# Key:
# Experiment in all cases: DAPPL (digital affinity profiling via proximity ligation, sequencing); 10 mM Tris-HCl pH 7.5, 50 mM NaCl, 1 mM DTT, 4% glycerol, room temperature, 30 min; GST-TFs on glutathione beads, 16-mer random dsDNA library, 0.1% formaldehyde crosslink after washing; high values mean tight binding
# FLI1 = biological target: T1, FLI1 (Homo sapiens, UniProt Q01543 1-452); conditions: protein: recombinant; tags: N-terminal GST; dsDNA, one strand shown
# T1 sequence: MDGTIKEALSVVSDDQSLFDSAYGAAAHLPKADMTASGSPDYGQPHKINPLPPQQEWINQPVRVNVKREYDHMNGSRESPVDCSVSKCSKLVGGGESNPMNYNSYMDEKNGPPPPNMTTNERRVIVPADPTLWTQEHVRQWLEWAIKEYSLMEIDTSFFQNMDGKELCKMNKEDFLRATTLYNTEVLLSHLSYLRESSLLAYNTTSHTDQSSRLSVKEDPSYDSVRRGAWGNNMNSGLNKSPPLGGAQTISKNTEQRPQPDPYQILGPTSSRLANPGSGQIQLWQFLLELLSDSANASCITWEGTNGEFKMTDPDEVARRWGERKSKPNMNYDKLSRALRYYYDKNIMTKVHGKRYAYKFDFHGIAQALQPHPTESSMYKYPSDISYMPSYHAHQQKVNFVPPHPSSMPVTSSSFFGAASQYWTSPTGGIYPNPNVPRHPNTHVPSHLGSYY
# In short: (§1)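 A tag-only sample was pooled with DNA-barcoded human transcription factors that had been expressed in yeast as GST fusions and captured on glutathione beads. The pools were incubated for 30 min at room temperature with 200 nmole of a random double-stranded 16-mer DNA library in Tris/NaCl/DTT/glycerol buffer, then washed, crosslinked with 0.1% formaldehyde, proximity-ligated (BsaI/T4 ligase, 1 h, 37 °C), PCR-amplified and sequenced on an Illumina NextSeq500. Binding signal is each hexamer's read frequency for a factor divided by its frequency for the tag-only sample.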
# ELK1 = biological target: T2, ELK1 (Homo sapiens, UniProt P19419 1-428); conditions: protein: recombinant; tags: N-terminal GST; dsDNA, one strand shown
# T2 sequence: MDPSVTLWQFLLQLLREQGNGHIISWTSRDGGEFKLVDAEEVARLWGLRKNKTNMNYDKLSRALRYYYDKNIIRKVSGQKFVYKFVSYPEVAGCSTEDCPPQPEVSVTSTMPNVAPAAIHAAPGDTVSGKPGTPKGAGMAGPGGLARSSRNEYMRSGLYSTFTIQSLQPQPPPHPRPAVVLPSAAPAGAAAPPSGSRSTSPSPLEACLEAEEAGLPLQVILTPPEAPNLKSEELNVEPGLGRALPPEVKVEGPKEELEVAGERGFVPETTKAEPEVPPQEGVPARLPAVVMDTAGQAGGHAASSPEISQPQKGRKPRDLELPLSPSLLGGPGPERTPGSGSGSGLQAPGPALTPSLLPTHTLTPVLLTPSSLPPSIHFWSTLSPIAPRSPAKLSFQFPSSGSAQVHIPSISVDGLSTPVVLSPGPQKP
# In short: as §1
# GABPA = biological target: T3, GABPA (Homo sapiens, UniProt Q06546 1-454); conditions: protein: recombinant; tags: N-terminal GST; dsDNA, one strand shown
# T3 sequence: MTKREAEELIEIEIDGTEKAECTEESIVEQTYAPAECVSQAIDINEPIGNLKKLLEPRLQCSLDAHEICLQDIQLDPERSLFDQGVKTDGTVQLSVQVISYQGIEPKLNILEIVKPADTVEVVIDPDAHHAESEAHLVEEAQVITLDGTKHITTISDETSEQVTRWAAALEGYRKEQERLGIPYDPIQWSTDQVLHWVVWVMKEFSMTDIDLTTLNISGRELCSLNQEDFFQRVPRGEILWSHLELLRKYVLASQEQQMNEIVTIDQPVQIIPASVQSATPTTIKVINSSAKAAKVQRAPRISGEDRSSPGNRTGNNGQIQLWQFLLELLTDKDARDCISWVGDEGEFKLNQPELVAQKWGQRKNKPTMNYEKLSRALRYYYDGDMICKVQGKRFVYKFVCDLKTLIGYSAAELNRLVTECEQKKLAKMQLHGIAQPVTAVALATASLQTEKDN
# In short: as §1
# ERG = biological target: T4, ERG (Homo sapiens, UniProt P11308 1-479); conditions: protein: recombinant; tags: N-terminal GST; dsDNA, one strand shown
# T4 sequence: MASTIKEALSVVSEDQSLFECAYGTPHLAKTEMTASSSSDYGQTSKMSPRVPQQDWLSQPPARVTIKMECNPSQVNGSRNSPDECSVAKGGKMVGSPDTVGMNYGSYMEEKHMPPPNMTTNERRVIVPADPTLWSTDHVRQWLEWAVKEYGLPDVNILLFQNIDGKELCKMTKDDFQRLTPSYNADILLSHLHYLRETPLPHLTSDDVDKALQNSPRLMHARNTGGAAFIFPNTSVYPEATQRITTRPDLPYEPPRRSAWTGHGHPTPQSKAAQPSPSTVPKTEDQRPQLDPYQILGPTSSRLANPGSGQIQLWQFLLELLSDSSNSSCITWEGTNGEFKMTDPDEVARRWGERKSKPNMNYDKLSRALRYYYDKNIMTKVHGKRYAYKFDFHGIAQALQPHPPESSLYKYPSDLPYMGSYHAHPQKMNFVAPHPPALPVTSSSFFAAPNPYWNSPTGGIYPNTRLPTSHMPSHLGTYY
# In short: as §1
# ELF1 = ELF1 (Homo sapiens, UniProt P32519 1-619); conditions: protein: recombinant; tags: N-terminal GST; dsDNA, one strand shown
# Sequence of ELF1 (P32519 whole entry): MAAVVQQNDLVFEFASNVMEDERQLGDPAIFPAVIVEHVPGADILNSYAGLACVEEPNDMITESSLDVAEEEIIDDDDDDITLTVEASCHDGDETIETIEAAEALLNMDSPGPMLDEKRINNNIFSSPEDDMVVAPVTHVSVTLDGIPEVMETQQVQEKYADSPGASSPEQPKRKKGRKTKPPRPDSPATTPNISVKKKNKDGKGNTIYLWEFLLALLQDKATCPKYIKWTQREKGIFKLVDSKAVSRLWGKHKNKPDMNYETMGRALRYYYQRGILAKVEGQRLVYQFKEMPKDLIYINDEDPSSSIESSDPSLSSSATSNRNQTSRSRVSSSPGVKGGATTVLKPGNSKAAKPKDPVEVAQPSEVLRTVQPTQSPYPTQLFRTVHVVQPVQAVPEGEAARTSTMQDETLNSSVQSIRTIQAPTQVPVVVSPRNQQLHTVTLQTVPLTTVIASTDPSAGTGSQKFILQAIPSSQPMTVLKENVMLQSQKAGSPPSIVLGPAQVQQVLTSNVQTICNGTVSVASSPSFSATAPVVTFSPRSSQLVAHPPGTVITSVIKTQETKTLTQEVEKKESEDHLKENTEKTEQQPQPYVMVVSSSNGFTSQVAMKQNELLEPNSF
# In short: as §1
# EHF = biological target: T5, EHF (Homo sapiens, UniProt Q9NZC4 1-300); conditions: protein: recombinant; tags: N-terminal GST; dsDNA, one strand shown
# T5 sequence: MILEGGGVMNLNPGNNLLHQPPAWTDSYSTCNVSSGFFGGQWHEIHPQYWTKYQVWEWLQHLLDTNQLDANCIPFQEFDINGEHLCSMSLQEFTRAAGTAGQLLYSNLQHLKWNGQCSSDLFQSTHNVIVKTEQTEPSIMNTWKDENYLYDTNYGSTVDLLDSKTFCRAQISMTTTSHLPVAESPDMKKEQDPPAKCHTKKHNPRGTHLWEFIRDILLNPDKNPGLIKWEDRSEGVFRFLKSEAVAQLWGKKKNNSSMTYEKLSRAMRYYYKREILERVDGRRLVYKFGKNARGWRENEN
# In short: as §1
# SPI1 = SPI1 (Homo sapiens, UniProt P17947 1-270); conditions: protein: recombinant; tags: N-terminal GST; dsDNA, one strand shown
# In short: as §1
# SPIB = SPIB (Homo sapiens, UniProt Q01892 1-262); conditions: protein: recombinant; tags: N-terminal GST; dsDNA, one strand shown
# Sequence of SPIB (Q01892 whole entry): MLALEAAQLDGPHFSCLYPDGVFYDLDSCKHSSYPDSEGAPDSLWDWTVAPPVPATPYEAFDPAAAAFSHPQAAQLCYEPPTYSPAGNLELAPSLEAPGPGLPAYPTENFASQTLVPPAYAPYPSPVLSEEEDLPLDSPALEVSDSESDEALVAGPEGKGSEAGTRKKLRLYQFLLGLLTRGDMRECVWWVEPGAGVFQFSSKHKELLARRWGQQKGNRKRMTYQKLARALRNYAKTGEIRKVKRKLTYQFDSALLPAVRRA
# In short: as §1
# ELK3 = biological target: T6, ELK3 (Homo sapiens, UniProt P41970 1-407); conditions: protein: recombinant; tags: N-terminal GST; dsDNA, one strand shown
# T6 sequence: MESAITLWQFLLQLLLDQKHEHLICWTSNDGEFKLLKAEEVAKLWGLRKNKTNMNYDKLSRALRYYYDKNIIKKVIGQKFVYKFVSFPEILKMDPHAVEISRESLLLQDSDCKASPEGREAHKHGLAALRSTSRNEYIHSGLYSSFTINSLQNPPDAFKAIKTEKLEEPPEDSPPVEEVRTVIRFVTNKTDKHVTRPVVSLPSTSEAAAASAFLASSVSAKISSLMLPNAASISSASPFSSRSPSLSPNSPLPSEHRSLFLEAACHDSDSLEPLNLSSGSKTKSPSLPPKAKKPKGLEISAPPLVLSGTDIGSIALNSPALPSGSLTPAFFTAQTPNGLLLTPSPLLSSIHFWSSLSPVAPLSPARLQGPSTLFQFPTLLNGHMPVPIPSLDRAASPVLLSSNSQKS
# In short: as §1
# FEV = biological target: T7, FEV (Homo sapiens, UniProt Q99581 1-238); conditions: protein: recombinant; tags: N-terminal GST; dsDNA, one strand shown
# T7 sequence: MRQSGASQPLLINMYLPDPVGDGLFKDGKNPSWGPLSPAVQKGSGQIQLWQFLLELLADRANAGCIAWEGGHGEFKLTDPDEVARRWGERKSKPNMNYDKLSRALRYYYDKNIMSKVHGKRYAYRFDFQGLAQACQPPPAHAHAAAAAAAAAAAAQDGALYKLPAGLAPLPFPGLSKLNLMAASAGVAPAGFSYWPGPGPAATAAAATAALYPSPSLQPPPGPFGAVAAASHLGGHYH
# In short: as §1
# ETV5 = ETV5 (Homo sapiens, UniProt P41161 1-510); conditions: protein: recombinant; tags: N-terminal GST; dsDNA, one strand shown
# Sequence of ETV5 (P41161 whole entry): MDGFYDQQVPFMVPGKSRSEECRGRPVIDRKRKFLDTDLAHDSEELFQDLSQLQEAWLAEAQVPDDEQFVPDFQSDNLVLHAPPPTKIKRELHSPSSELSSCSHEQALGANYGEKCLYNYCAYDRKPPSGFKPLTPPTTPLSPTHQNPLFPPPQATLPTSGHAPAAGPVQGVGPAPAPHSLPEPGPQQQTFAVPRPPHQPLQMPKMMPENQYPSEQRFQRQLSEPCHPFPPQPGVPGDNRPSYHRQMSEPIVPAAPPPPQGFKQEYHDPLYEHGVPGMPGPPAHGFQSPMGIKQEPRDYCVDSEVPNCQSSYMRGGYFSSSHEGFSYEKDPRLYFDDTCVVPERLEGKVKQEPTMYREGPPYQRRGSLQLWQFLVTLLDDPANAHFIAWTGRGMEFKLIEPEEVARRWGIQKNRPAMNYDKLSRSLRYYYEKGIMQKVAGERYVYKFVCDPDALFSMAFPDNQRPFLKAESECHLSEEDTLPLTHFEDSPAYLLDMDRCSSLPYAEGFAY
# In short: as §1
# HSF1 = HSF1 (Homo sapiens, UniProt Q00613 1-529); conditions: protein: recombinant; tags: N-terminal GST; chain copies: 3; dsDNA, one strand shown
# Sequence of HSF1 (Q00613 whole entry): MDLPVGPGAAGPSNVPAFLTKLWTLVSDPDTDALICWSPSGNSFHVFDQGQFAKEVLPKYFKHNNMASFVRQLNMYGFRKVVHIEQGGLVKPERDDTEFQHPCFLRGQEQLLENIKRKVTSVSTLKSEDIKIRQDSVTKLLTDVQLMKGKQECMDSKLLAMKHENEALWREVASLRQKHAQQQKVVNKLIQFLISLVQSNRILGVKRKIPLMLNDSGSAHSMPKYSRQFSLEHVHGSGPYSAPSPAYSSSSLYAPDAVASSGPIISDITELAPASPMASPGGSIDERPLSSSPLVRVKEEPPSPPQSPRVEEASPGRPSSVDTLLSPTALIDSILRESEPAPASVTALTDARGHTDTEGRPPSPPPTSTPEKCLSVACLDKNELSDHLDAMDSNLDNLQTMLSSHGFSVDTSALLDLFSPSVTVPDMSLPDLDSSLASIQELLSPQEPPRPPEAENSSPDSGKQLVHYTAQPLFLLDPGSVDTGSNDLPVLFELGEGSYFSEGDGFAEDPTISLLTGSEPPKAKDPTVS
# In short: as §1
# SPIC = biological target: T8, SPIC (Homo sapiens, UniProt Q8N5J4 1-248); conditions: protein: recombinant; tags: N-terminal GST; dsDNA, one strand shown
# T8 sequence: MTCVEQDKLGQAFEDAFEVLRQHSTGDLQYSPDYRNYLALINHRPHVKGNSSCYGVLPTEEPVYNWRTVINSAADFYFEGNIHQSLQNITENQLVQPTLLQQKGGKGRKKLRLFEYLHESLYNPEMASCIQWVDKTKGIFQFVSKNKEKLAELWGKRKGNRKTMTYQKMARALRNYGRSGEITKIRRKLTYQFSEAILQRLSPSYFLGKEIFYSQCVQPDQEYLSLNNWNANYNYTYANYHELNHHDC
# In short: as §1
# ELF4 = ELF4 (Homo sapiens, UniProt Q99607 1-663); conditions: protein: recombinant; tags: N-terminal GST; dsDNA, one strand shown
# Sequence of ELF4 (Q99607 whole entry): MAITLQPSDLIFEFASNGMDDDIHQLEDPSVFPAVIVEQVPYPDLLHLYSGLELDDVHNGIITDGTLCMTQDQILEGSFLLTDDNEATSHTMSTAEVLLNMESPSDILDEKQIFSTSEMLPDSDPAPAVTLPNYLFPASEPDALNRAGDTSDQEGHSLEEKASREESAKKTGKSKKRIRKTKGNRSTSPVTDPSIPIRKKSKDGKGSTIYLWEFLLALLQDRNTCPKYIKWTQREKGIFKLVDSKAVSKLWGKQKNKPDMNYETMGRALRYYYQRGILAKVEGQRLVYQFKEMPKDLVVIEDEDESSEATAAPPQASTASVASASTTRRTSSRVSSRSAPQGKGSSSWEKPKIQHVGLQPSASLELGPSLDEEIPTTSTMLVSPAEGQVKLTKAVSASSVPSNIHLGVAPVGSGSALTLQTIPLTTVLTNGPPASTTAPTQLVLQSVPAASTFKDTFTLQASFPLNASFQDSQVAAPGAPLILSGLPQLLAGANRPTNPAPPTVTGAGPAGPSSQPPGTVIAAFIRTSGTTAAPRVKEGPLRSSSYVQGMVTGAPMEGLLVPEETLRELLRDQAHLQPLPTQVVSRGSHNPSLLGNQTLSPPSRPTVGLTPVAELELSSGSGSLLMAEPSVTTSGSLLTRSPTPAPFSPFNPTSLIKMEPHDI
# In short: as §1
# ELK4 = biological target: T9, ELK4 (Homo sapiens, UniProt P28324-2 1-405); conditions: protein: recombinant; tags: N-terminal GST; dsDNA, one strand shown
# T9 sequence: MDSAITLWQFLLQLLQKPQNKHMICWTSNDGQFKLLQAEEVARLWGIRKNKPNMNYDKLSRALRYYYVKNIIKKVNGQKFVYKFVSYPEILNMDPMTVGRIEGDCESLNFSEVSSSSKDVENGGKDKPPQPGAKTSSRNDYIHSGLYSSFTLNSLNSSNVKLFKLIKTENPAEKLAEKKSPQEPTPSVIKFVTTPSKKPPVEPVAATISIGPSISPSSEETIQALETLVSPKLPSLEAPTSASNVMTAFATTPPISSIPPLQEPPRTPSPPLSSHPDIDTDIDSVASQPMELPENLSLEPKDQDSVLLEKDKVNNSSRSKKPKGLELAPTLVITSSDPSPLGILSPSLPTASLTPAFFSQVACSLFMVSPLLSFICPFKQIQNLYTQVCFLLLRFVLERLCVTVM
# In short: as §1
# ETV2 = biological target: T10, ETV2 (Homo sapiens, UniProt O00321 1-342); conditions: protein: recombinant; tags: N-terminal GST; dsDNA, one strand shown
# T10 sequence: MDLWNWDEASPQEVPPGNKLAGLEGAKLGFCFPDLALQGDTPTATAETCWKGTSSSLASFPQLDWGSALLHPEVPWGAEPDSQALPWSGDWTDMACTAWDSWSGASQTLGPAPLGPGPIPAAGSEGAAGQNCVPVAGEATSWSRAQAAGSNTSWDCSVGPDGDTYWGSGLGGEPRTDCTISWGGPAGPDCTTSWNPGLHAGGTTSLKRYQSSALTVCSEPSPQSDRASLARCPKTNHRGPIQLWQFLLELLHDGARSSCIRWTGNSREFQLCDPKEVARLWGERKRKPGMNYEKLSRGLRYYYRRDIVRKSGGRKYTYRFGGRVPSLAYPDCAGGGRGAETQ
# In short: as §1
# ELF3 = biological target: T11, ELF3 (Homo sapiens, UniProt P78545 1-371); conditions: protein: recombinant; tags: N-terminal GST; dsDNA, one strand shown
# T11 sequence: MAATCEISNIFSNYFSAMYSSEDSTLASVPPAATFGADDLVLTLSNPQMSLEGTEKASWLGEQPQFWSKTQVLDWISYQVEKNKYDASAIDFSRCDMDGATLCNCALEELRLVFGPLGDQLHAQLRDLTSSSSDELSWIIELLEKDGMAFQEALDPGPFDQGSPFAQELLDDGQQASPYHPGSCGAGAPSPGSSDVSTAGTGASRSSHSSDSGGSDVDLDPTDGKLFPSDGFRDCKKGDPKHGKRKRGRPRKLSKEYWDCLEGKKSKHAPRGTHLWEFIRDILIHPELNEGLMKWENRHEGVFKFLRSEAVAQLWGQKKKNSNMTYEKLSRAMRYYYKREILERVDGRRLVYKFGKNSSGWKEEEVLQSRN
# In short: as §1
# CRX = CRX (Homo sapiens, UniProt O43186 1-299); conditions: protein: recombinant; tags: N-terminal GST; dsDNA, one strand shown
# Sequence of CRX (O43186 whole entry): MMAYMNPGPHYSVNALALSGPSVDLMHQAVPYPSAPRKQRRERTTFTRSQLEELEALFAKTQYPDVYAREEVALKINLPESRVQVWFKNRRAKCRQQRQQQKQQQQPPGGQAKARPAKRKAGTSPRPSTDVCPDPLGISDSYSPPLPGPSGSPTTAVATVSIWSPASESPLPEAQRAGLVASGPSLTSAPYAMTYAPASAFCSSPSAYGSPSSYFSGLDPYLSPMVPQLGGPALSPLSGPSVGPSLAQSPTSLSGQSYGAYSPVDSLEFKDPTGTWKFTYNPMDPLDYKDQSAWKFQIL
# In short: as §1
# ETV1 = ETV1 (Homo sapiens, UniProt P50549 1-477); conditions: protein: recombinant; tags: N-terminal GST; dsDNA, one strand shown
# Sequence of ETV1 (P50549 whole entry): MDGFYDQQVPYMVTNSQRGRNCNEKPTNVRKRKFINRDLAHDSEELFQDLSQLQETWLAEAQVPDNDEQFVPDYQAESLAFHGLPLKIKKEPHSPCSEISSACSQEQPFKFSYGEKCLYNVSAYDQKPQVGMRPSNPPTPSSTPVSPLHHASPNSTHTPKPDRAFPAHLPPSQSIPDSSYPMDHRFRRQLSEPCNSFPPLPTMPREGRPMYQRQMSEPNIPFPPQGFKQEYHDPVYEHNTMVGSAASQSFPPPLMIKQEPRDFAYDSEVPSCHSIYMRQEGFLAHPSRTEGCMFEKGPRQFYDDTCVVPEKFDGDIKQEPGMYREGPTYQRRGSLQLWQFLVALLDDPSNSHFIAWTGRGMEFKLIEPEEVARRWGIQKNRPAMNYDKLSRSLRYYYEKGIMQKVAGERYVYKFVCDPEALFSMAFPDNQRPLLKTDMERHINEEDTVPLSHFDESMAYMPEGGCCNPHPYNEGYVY
# In short: as §1
sequence,measurement,setting,value
ACAATA,binding signal,FLI1,"1.13 fold enrichment (6-mer frequency, TF over GST control)"
same,binding signal,ELK1,"1.12 fold enrichment (6-mer frequency, TF over GST control)"
same,binding signal,GABPA,"1.29 fold enrichment (6-mer frequency, TF over GST control)"
same,binding signal,ERG,"1.13 fold enrichment (6-mer frequency, TF over GST control)"
same,binding signal,ELF1,"1.1 fold enrichment (6-mer frequency, TF over GST control)"
same,binding signal,EHF,"1.16 fold enrichment (6-mer frequency, TF over GST control)"
same,binding signal,SPI1,"1.16 fold enrichment (6-mer frequency, TF over GST control)"
same,binding signal,SPIB,"1.2 fold enrichment (6-mer frequency, TF over GST control)"
same,binding signal,ELK3,"1.23 fold enrichment (6-mer frequency, TF over GST control)"
same,binding signal,FEV,"1.13 fold enrichment (6-mer frequency, TF over GST control)"
same,binding signal,ETV5,"1.15 fold enrichment (6-mer frequency, TF over GST control)"
same,binding signal,HSF1,"1.16 fold enrichment (6-mer frequency, TF over GST control)"
same,binding signal,SPIC,"1.12 fold enrichment (6-mer frequency, TF over GST control)"
same,binding signal,ELF4,"1.16 fold enrichment (6-mer frequency, TF over GST control)"
same,binding signal,ELK4,"1.22 fold enrichment (6-mer frequency, TF over GST control)"
same,binding signal,ETV2,"1.2 fold enrichment (6-mer frequency, TF over GST control)"
same,binding signal,ELF3,"1.33 fold enrichment (6-mer frequency, TF over GST control)"
same,binding signal,CRX,"1.19 fold enrichment (6-mer frequency, TF over GST control)"
same,binding signal,ETV1,"1.13 fold enrichment (6-mer frequency, TF over GST control)"
